This note sets out measurements from PubChem BioAssay (Tox21).

Records with an inconclusive call do not appear. Entries that show only a call come without a potency. Active and inactive are the calls of the source. Calls follow the shape of the dose curve; as a rule, active = well fitted activation curve with a large enough effect in the repeat runs; inconclusive = weak or mixed curves; inactive = no such curve, though single readings can be large or run the other way.
Potency is read from the fitted curve at half-maximal effect.

In this assay the target is Nuclear receptor subfamily 1 group I member 2 (Homo sapiens) (UniProt O75469). Description: Human pregnane X receptor (PXR) small molecule agonists, qHTS assay (AID 1346982). Also: nearly all actives have a fitted effect of over 35% in size. Conditions: PXR-Luc HepG2, CYP3A4 luciferase reporter, 24 h; series mostly up to 92.4 µM. The text has this: National Center for Advancing Translational Sciences [NCATS]
Chain of Nuclear receptor subfamily 1 group I member 2 (Homo sapiens) (O75469 whole entry, looked up): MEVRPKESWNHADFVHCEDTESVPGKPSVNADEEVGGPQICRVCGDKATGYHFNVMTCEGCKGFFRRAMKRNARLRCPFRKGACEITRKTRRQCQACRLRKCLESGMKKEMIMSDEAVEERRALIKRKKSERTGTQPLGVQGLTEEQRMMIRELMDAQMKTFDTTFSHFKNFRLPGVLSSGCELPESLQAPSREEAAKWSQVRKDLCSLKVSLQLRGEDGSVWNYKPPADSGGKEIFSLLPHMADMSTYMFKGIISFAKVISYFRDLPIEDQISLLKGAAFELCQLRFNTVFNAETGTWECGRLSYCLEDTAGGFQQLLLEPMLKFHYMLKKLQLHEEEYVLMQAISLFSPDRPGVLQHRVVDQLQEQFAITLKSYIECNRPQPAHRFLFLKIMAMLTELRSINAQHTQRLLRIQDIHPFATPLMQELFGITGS
NIH Chemical Genomics Center [NCGC]
U.S. Environmental Protection Agency [EPA]
National Institutes of Environmental Health Sciences [NIEHS]
National Toxicology Program [NTP]
The human pregnane X receptor (hPXR) regulates the expression of several drug metabolizing enzymes and induction of these proteins is a major mechanism for developing drug resistance in cancer. One such key enzyme catalyzing the drug metabolism is cytochrome P450 3A4 (CYP3A4). Changes in CYP3A4 expression affect drug metabolism, thereby reducing the therapeutic efficacy and altering toxicological response to a drug and which finally causes adverse drug interaction. To screen Tox21 libraries for compounds that activate hPXR-mediated CYP3A4 gene expression, PXR-Luc HepG2 cells were used.
PXR-Luc HepG2 cells were dispensed at 2,000 per well in 5uL of assay medium containing 5% charcoal-stripped FBS into white solid bottom 1536-well plates (Corning Life Sciences, Corning, NY) using a Multidrop Combi (Thermo Scientific, Waltham, MA) dispenser. The assay plates were incubated at 37 C and 5% CO2 for 5hr, and then 23nL of compounds dissolved in DMSO and positive control were transferred using a Pintool station (Wako, San Diego, CA). The assay plates were incubated at 37C and 5% CO2 for 24hr. For luciferase read, 4uL of ONE-Glo reagent (Promega Corporation, Madison, WI) was added to each well of the assay plates using Flying Reagent Dispenser (FRD, Aurora Discovery, San Diego, CA) and incubated the assay plates at room temperature for 30min. The luminescence signal was quantified using a ViewLux plate reader (Perkin Elmer, Shelton, CT).
(In general: qHTS replaces the single test concentration by a dilution series.)
With `C=CCCCCCCCCC(=O)OCC`, the Potency result is “inactive”.
Same read-out and setting: in the case of `CCCCCCCCCCCCCCC(=O)O` it was “inactive”.
Same read-out and setting: in the case of `Cc1ccc(C(=O)c2ccc(CC(=O)O)n2C)cc1` it was “inactive”; in that of `C=C[Si](OC(C)=O)(OC(C)=O)OC(C)=O`, “inactive”.
Regarding `CCOC(=O)CCC(=O)OCC`, the Potency entry is “inactive”.
On to `CCC(=O)OCc1ccccc1`, for which the Potency result was “inactive”.
The same measure, in the same setting: in the case of `O=C(c1ccccc1O)c1ccccc1O` it was 60.5 µM (active); in that of `CN(C)[C@@H]1C(=O)C(C(=O)NCN2CCCC2)=C(O)[C@@]2(O)C(=O)C3=C(O)c4c(O)cccc4[C@@](C)(O)C3C[C@@H]12` (stereo not given in full), “inactive”; in that of `CC1=CC(=O)[C@H]2C[C@@H]1C2(C)C`, “inactive”.
Turning to `Cc1ccc(-c2ccccc2C#N)cc1`, the Potency result is “inactive”.
Consider `Cc1cc(C)c(N=Nc2c(O)c(S(=O)(=O)O)cc3cc(S(=O)(=O)O)ccc23)cc1C`, for which the activation was -9.92% [at 8.39 µM] (inactive).
As for `O=C1CCCCCCCCCCCCCCO1`, the Potency result is “inactive”.
The same measure, in the same setting: for `NC(=O)Cc1cccc2ccccc12` the value was “inactive”.
Same read-out and setting: in the case of `CN(C)C(=O)Oc1cccc([N+](C)(C)C)c1` it was “inactive”.
On the same count and under the same terms, for `CCCCCCCC1CCCC1=O` (stereo not given) the value was “inactive”; for `CN(C)CCCN(C)CCCN(C)C`, “inactive”; for `Nc1ccn([C@@H]2O[C@H](CO)[C@@H](O)C2O)c(=O)n1` (stereo not given in full), “inactive”.
As to `Cc1nc(C2CCCCC2)c(-c2ccc(S(N)(=O)=O)c(F)c2)o1`, the Potency was 21.1 µM (active).
For `C=CCOCC(O)CO` (stereo not given), the Potency entry is “inactive”.
Still for that read-out and setting: in the case of `CCCCCCCCCC[N+](C)(C)[O-]` it was “inactive”; in that of `CCOc1ccccc1OCC`, “inactive”; in that of `FB(F)F`, “inactive”.
Still for that read-out and setting: in the case of `C[C@@H]1C[C@H]2[C@@H]3C[C@H](F)C4=CC(=O)C(Cl)=C[C@]4(C)[C@@]3(F)[C@@H](O)C[C@]2(C)[C@@]1(O)C(=O)CO` it was 2.11 µM (active); in that of `CC1=NS(=O)(=O)c2cc(Cl)ccc2N1`, “inactive”; in that of `CCCOC(=O)CC`, “inactive”.
Still for that read-out and setting: for `Cc1ccnc(NS(=O)(=O)c2ccc(N)cc2)n1` the value was “inactive”; for `CCN[C@H]1C[C@H](C)S(=O)(=O)c2sc(S(N)(=O)=O)cc21`, “inactive”.
Consider `C1CCC2(CCCCO2)OC1`, for which the Potency entry was “inactive”.
On the same count and under the same terms, for `[K+]` the value was 27.3 µM (active); for `CC(C)CCCO`, “inactive”; for `CCOC(=O)c1ccccc1`, “inactive”.
Same read-out and setting: in the case of `CC(=O)N[C@H]1[C@H]([C@H](O)[C@H](O)CO)OC(C(=O)O)=C[C@@H]1N=C(N)N` it was “inactive”; in that of `CNC(=O)Nc1ccc(Cl)c(Cl)c1`, 34.4 µM (active).
Consider `CC(=O)Nc1ccc(OCC(O)CNC(C)C)cc1` (stereo not given), for which the Potency result was “inactive”.
Same read-out and setting: for `C=CCCC(=O)O` the value was “inactive”; for `CC(C)C1CCC(O)CC1` (stereo not given), “inactive”.
Same read-out and setting: in the case of `C=COCC1CCC(COC=C)CC1` (stereo not given) it was “inactive”; in that of `CCCCN(CCC(=O)OCC)C(C)=O`, “inactive”; in that of `CC(C)c1ccc2ncccc2c1`, “inactive”.
The same measure, in the same setting: for `Nc1ccncc1N` the value was “inactive”.
